# Laboratory results: the supplement of paper PMC4466140
# Columns and labels:
# Assay in all cases: SPOT peptide array binding signal intensity (averaged, normalized) (arbitrary units (background-subtracted, floor 0; scale differs between SH3 domains)); higher = stronger binding of the SH3 domain to the peptide
# [1] = target: AgAbp1
# Procedure, shortened: (§1)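 GST-fused SH3 domains from four yeast species were expressed in E. coli BL21(DE3), purified on glutathione Sepharose and incubated at 10 μg/ml overnight at 4°C in TBS-based blocking buffer on cellulose membranes carrying synthetic 15-mer peptides, with cysteines replaced by serines. Bound protein was detected with anti-GST antibody, an HRP anti-mouse secondary and luminol, then imaged and quantified with Genespotter. Binding signal is the normalized, background-subtracted spot intensity averaged over replicates, in arbitrary units that differ between domains.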
# [2] = target: AgBbc1
# Procedure, shortened: as §1
# [3] = target: AgBem1-D1
# Procedure, shortened: as §1
# [4] = target: AgBzz1-D1
# Procedure, shortened: as §1
# [5] = target: AgBzz1-D2
# Procedure, shortened: as §1
# [6] = target: AgCyk3
# Procedure, shortened: as §1
# [7] = target: AgFus1
# Procedure, shortened: as §1
# [8] = target: AgHof1
# Procedure, shortened: as §1
# [9] = target: AgHse1
# Procedure, shortened: as §1
# [10] = target: AgLsb1
# Procedure, shortened: as §1
# [11] = target: AgLsb4
# Procedure, shortened: as §1
# [12] = target: AgMyo5
# Procedure, shortened: as §1
# [13] = target: AgNbp2
# Procedure, shortened: as §1
# [14] = target: AgRvs167
# Procedure, shortened: as §1
# [15] = target: AgSho1
# Procedure, shortened: as §1
# [16] = target: AgSla1-D1-D2
# Procedure, shortened: as §1
# [17] = target: AgSla1-D3
# Procedure, shortened: as §1
# [18] = target: CaAbp1-D1
# Procedure, shortened: as §1
# [19] = target: CaAbp1-D2
# Procedure, shortened: as §1
# [20] = target: CaBbc1
# Procedure, shortened: as §1
# [21] = target: CaBem1-D1
# Procedure, shortened: as §1
# [22] = target: CaBzz1-D1
# Procedure, shortened: as §1
# [23] = target: CaBzz1-D2
# Procedure, shortened: as §1
# [24] = target: CaCyk3
# Procedure, shortened: as §1
# [25] = target: CaFus1
# Procedure, shortened: as §1
# [26] = target: CaHof1
# Procedure, shortened: as §1
# [27] = target: CaHse1
# Procedure, shortened: as §1
# [28] = target: CaLsb1
# Procedure, shortened: as §1
# [29] = target: CaLsb4
# Procedure, shortened: as §1
# [30] = target: CaMyo5
# Procedure, shortened: as §1
# [31] = target: CaNbp2
# Procedure, shortened: as §1
# [32] = target: CaRvs167
# Procedure, shortened: as §1
# [33] = target: CaRvs167-3
# Procedure, shortened: as §1
# [34] = target: CaSho1
# Procedure, shortened: as §1
# [35] = target: CaSla1-D1-D2
# Procedure, shortened: as §1
# [36] = target: CaSla1-D3
# Procedure, shortened: as §1
# [37] = target: ScAbp1
# Procedure, shortened: as §1
# [38] = target: ScBbc1
# Procedure, shortened: as §1
# [39] = target: ScBem1-D1
# Procedure, shortened: as §1
# [40] = target: ScBzz1-D1
# Procedure, shortened: as §1
# [41] = target: ScBzz1-D2
# Procedure, shortened: as §1
# [42] = target: ScCyk3
# Procedure, shortened: as §1
# [43] = target: ScFus1
# Procedure, shortened: as §1
# [44] = target: ScHof1
# Procedure, shortened: as §1
# [45] = target: ScHse1
# Procedure, shortened: as §1
# [46] = target: ScLsb1
# Procedure, shortened: as §1
# [47] = target: ScLsb2
# Procedure, shortened: as §1
# [48] = target: ScLsb3
# Procedure, shortened: as §1
# [49] = target: ScLsb4
# Procedure, shortened: as §1
# [50] = target: ScMyo3
# Procedure, shortened: as §1
# [51] = target: ScMyo5
# Procedure, shortened: as §1
# [52] = target: ScNbp2
# Procedure, shortened: as §1
# [53] = target: ScPex13
# Procedure, shortened: as §1
# [54] = target: ScRvs167
# Procedure, shortened: as §1
# [55] = target: ScSho1
# Procedure, shortened: as §1
# [56] = target: ScSla1-D1-D2
# Procedure, shortened: as §1
# [57] = target: ScSla1-D3
# Procedure, shortened: as §1
# [58] = target: SpAbp1-D1
# Procedure, shortened: as §1
# [59] = target: SpBbc1
# Procedure, shortened: as §1
# [60] = target: SpBzz1-D1
# Procedure, shortened: as §1
binder,measurement,setting,value
NPNRRAPRRPLSTQH,SPOT peptide array binding signal intensity,[1],134
same,SPOT peptide array binding signal intensity,[2],248
same,SPOT peptide array binding signal intensity,[3],136
same,SPOT peptide array binding signal intensity,[4],18.5
same,SPOT peptide array binding signal intensity,[5],96
same,SPOT peptide array binding signal intensity,[6],1
same,SPOT peptide array binding signal intensity,[7],492
same,SPOT peptide array binding signal intensity,[8],37.8
same,SPOT peptide array binding signal intensity,[9],1700
same,SPOT peptide array binding signal intensity,[10],9.75
same,SPOT peptide array binding signal intensity,[11],110
same,SPOT peptide array binding signal intensity,[12],1.5
same,SPOT peptide array binding signal intensity,[13],1950
same,SPOT peptide array binding signal intensity,[14],≤ 0
same,SPOT peptide array binding signal intensity,[15],100
same,SPOT peptide array binding signal intensity,[16],484
same,SPOT peptide array binding signal intensity,[17],18
same,SPOT peptide array binding signal intensity,[18],660
same,SPOT peptide array binding signal intensity,[19],806
same,SPOT peptide array binding signal intensity,[20],1050
same,SPOT peptide array binding signal intensity,[21],184
same,SPOT peptide array binding signal intensity,[22],90
same,SPOT peptide array binding signal intensity,[23],104
same,SPOT peptide array binding signal intensity,[24],189
same,SPOT peptide array binding signal intensity,[25],374
same,SPOT peptide array binding signal intensity,[26],≤ 0
same,SPOT peptide array binding signal intensity,[27],108
same,SPOT peptide array binding signal intensity,[28],≤ 0
same,SPOT peptide array binding signal intensity,[29],330
same,SPOT peptide array binding signal intensity,[30],1.5
same,SPOT peptide array binding signal intensity,[31],4120
same,SPOT peptide array binding signal intensity,[32],19
same,SPOT peptide array binding signal intensity,[33],66
same,SPOT peptide array binding signal intensity,[34],562
same,SPOT peptide array binding signal intensity,[35],622
same,SPOT peptide array binding signal intensity,[36],12.2
same,SPOT peptide array binding signal intensity,[37],154
same,SPOT peptide array binding signal intensity,[38],185
same,SPOT peptide array binding signal intensity,[39],28.5
same,SPOT peptide array binding signal intensity,[40],30.5
same,SPOT peptide array binding signal intensity,[41],8
same,SPOT peptide array binding signal intensity,[42],109
same,SPOT peptide array binding signal intensity,[43],402
same,SPOT peptide array binding signal intensity,[44],1.25
same,SPOT peptide array binding signal intensity,[45],2480
same,SPOT peptide array binding signal intensity,[46],65
same,SPOT peptide array binding signal intensity,[47],12
same,SPOT peptide array binding signal intensity,[48],1470
same,SPOT peptide array binding signal intensity,[49],35
same,SPOT peptide array binding signal intensity,[50],20
same,SPOT peptide array binding signal intensity,[51],8.75
same,SPOT peptide array binding signal intensity,[52],4200
same,SPOT peptide array binding signal intensity,[53],23.5
same,SPOT peptide array binding signal intensity,[54],46.5
same,SPOT peptide array binding signal intensity,[55],984
same,SPOT peptide array binding signal intensity,[56],1340
same,SPOT peptide array binding signal intensity,[57],7
same,SPOT peptide array binding signal intensity,[58],313
same,SPOT peptide array binding signal intensity,[59],50.5
same,SPOT peptide array binding signal intensity,[60],352
